The source of these data is PubChem BioAssay.

Each structure is given as a SMILES string. The source made the active and inactive calls. Unless noted, the rule behind the calls is not given here.

The nature of experiment [1]: compound effects on lung adenocarcinoma cell viability – A549, calcein-AM fluorescence, 48 h, basal, profiling panel (AID 1162). Note: test concentration not given here. The settings on record: higher = more signal.
Experiment [2] is described as follows: compound effects on differentiated 3T3-L1 adipocyte viability – cell-based, 3T3-L1 adipocytes, calcein-AM fluorescence, 48 h, basal, profiling panel (AID 1163). Note: test concentration not given here. The settings on record: 3T3-L1 adipocytes viability, higher = more signal.
Experiment [3] can be described thus: compound effects on hepatocellular carcinoma cell viability – HepG2, calcein-AM fluorescence, 48 h, basal, profiling panel (AID 1164). Note: test concentration not given here. The settings on record: higher = more signal.
Experiment [4] in a line: compound effects on multiple myeloma cell viability – MM1S, calcein-AM fluorescence, 48 h, basal, profiling panel (AID 1165).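 Note: viability of MM1S multiple myeloma cells under basal unstimulated conditions; test concentration not given here.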 The settings on record: higher = more signal.
Experiment [5] in a line: calcein-AM signal in unstimulated myeloma cells – cell-based, calcein-AM fluorescence, 48 h, PK04 Diversity Set, profiling panel (AID 1166).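 Note: cells grown under basal conditions without added stimulus; test concentration not given here.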 The settings on record: RPMI8226 myeloma viability, higher = more signal.
The nature of experiment [6]: JC-1 mitochondrial signal, unstimulated HepG2 cells – cell-based, JC-1 fluorescence, 24 h, 100 nL compound, profiling panel (AID 1167). Note: test concentration not given here. To be noted: HepG2 mitochondrial potential, higher = more signal.
Experiment [7] in a line: JC-1 mitochondrial signal, unstimulated adipocytes – cell-based, JC-1 fluorescence, 3T3-L1 adipocytes, 24 h, 100 nL compound, profiling panel (AID 1168). Note: test concentration not given here. To be noted: JC-1 mitochondrial fluorescence, higher = more signal, called active from +8 up or from −8 down.
The nature of experiment [8]: JC-1 mitochondrial signal, unstimulated myeloma cells – cell-based, JC-1 fluorescence, RPMI8226, 24 h, 100 nL compound, profiling panel (AID 1169). Note: test concentration not given here. To be noted: JC-1 mitochondrial potential fluorescence, higher = more signal.
Experiment [9] is described as follows: JC-1 mitochondrial signal, unstimulated MM1S myeloma – cell-based, JC-1 fluorescence, 24 h, 100 nL compound, profiling panel (AID 1170). Note: test concentration not given here. The settings on record: MM1S mitochondrial potential, higher = more signal.
A short description of experiment [10]: resazurin metabolic signal in A549 cells – cell-based, resazurin fluorescence, 24 h, PK04 Diversity Set, profiling panel (AID 1171). Note: test concentration not given here. The settings on record: A549 viability, higher = more signal, called active from +8 up or from −8 down. (In general: Alamar Blue is a resazurin reagent that responds to reducing activity.)
A short description of experiment [11]: resazurin metabolic signal in HepG2 cells – cell-based, resazurin fluorescence, 24 h, PK04 Diversity Set, profiling panel (AID 1172). Note: test concentration not given here. To be noted: HepG2 viability, higher = more signal.
A short description of experiment [12]: budding yeast growth changes without added modifier – OD600, strain BY4716, 24 h, basal condition, primary screen (AID 1173). The settings on record: S. cerevisiae BY4716 growth, OD600, 24 h; higher = more signal, called active from +8 up or from −8 down.
The nature of experiment [13]: viability profiling in MM1S myeloma cells – cell-based, resazurin fluorescence, basal, 24 h, PK04 Diversity Set, profiling panel (AID 1174). Note: test concentration not given here. To be noted: higher = more signal, called active from +8 up or from −8 down.
Experiment [14] has as its target Dihydroorotate dehydrogenase (quinone), mitochondrial (Plasmodium falciparum (isolate 3D7)) (UniProt Q08210). The experiment in a line: inhibition of P. falciparum DHODH – biochemical, C-terminal His tag, absorbance 600 nm, primary screen (AID 1175).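 Note: recombinant parasite enzyme with a five histidine tag at its C terminus; test concentration not given here.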 To be noted: PfDHODH enzyme, DCIP absorbance 600 nm; higher = more signal, called active from +8 up or from −8 down.

Experiment [15] is described as follows: inhibition of PAO1 biofilm formation – strain PAO1, LB-PBS medium, absorbance 600 nm, primary screen (AID 1176). Note: test concentration not given here. The settings on record: P. aeruginosa PAO1 growth/biofilm, A600, 12 h; higher = more signal.
Experiment [16] in a line: growth modulation of vineyard yeast isolate – strain RM11-1a, OD600, basal, 24 h, primary screen (AID 1177).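 Note: cultures grown under basal conditions with no added stressor; test concentration not given here.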 To be noted: S. cerevisiae RM11-1a growth, OD600, 24 h; higher = more signal, called active from +8 up or from −8 down.
Experiment [17] in a line: growth of efflux-deficient E. coli DRC39 – strain DRC39, OD650, 24 h, E. coli filamentation inducers, primary screen (AID 1178).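 Note: growth measured as culture turbidity by optical density at 650 nm; test concentration not given here.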 To be noted: E. coli DRC39 acrAB, higher = more signal, called active from +8 up or from −8 down.
Experiment [18] can be described thus: growth of efflux-deficient E. coli DRC39 – strain DRC39, OD650, 48 h, E. coli filamentation inducers, primary screen (AID 1179).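 Note: screen aims at cell division blockers that make cells filament.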 To be noted: E. coli DRC39 delta-acrAB growth, higher = more signal, called active from +8 up or from −8 down.
Experiment [19] can be described thus: viability profiling in RPMI8226 myeloma cells – cell-based, resazurin fluorescence, basal, 24 h, PK04 Diversity Set, profiling panel (AID 1180).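 Note: RPMI8826 multiple myeloma cell line at 5000 cells per well; test concentration not given here.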 The settings on record: higher = more signal.
Experiment [20] concerns the target E3 ubiquitin-protein ligase XIAP (Homo sapiens) (UniProt P98170). The experiment in a line: small molecules binding XIAP protein – biophysical, small-molecule microarray, fluorescence 635 nm, primary screen (AID 1181).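 Note: score merges 667 nm emission and signal to noise over triplicate slides.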 To be noted: higher = more signal.

Dihydroorotate dehydrogenase (quinone), mitochondrial (Plasmodium falciparum (isolate 3D7)), sequence (Q08210 whole entry, looked up): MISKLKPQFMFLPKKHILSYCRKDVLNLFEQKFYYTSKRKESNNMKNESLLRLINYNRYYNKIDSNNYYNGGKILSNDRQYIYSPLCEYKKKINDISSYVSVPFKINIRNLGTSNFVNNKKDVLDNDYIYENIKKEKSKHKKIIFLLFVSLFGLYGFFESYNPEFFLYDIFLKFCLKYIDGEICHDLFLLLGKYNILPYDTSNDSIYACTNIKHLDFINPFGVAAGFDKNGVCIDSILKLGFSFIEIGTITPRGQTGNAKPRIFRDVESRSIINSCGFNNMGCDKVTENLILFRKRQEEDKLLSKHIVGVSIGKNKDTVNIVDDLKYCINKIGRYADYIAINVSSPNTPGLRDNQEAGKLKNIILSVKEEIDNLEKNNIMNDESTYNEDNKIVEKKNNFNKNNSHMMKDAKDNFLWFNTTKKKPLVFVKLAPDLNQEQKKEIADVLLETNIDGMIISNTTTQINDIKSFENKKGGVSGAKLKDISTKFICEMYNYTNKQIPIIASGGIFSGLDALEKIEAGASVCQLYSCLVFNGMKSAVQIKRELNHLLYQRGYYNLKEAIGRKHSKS
E3 ubiquitin-protein ligase XIAP (Homo sapiens), sequence (P98170 whole entry, looked up): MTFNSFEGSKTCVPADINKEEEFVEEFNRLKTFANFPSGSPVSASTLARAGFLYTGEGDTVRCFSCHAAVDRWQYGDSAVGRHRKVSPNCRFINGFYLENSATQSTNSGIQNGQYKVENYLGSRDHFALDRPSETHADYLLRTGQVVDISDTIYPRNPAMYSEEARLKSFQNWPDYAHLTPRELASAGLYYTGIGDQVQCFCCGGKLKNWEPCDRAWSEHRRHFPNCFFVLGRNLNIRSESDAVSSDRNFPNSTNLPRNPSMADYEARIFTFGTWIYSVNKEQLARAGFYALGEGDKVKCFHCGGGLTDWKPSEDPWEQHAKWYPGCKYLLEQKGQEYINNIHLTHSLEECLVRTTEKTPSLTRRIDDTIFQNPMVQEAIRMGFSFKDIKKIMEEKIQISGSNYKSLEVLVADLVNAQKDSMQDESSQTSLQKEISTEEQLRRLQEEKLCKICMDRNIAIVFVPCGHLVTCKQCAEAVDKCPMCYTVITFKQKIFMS

For `C=CCOC(=O)[C@H]1[C@@H]2C(=O)O[C@@H](c3ccccc3)[C@@H](c3ccccc3)N2[C@@H](c2ccc(OCCOC(=O)[C@H]3C[C@H]4C(=O)N[C@@H](CCCCNC(C)=O)C(=O)N4[C@H]3c3ccc(O)cc3)cc2)[C@]12C(=O)Nc1ccccc12`, the z-score was 1.72 in experiment [1]; 0.496 in experiment [2]; 1.27 in experiment [3]; -0.643 in experiment [4]; 1.03 in [5]; -0.297 in experiment [6]. In addition, the z-score is -0.0783 (inactive) in experiment [7]; -0.748 in [8]; -0.175 in experiment [9]; 2.07 (inactive) in [10]; 2.07 in experiment [11]; -1.68 (inactive) in experiment [12]. For the same compound, the z-score is 1.74 (inactive) in experiment [13]; 2.52 (inactive) in experiment [15]; -2.05 (inactive) in [16]; 2.63 (inactive) in experiment [17]; 2.11 (inactive) in experiment [18]; 1.11 in [19]. The figures for the composite z-score in experiment [14] and in experiment [20] were -0.875 (inactive) and 0.0013, respectively.

Take `O=C1NC(=O)C2C1C=CC(C(O)CCc1ccccc1)N2Nc1ccc(Cl)cc1Cl` (stereo not given): the z-score in [1] is -0.308; in experiment [2], -0.217; in experiment [3] it was -0.588; in experiment [4] it was -2.19; in experiment [5], -1.19; in experiment [6] it was -2.19. Further, the z-score is -1.75 (inactive) in experiment [7]; -0.236 in experiment [8]; -0.0222 in experiment [9]; -0.768 (inactive) in experiment [10]; -1.24 in experiment [11]; -3.34 (inactive) in experiment [12]. Also, the z-score was -1.59 (inactive) in experiment [13]; 0.667 (inactive) in experiment [15]; -0.385 (inactive) in experiment [16]; -0.172 (inactive) in experiment [17]; -0.611 (inactive) in experiment [18]; -1.77 in experiment [19]. Also, the composite z-score is -0.596 (inactive) in [14] and 0.178 in experiment [20].

With `COc1ccc([Si](C)(C)[C@@H]2[C@@H](CC(=O)N(CCO)Cc3ccccc3)O[C@]3(C(=O)N(c4ccccc4)c4ccccc43)[C@H]2C)cc1`, the z-score is -2.69 in experiment [1]; 1.11 in [2]; -4.56 in experiment [3]; -2.67 in experiment [4]; -4.36 in experiment [5]; -0.899 in experiment [6]. Further, the z-score is 0.928 (inactive) in [7]; -1.08 in experiment [8]; -2.3 in [9]; -1.94 (inactive) in experiment [10]; -2.66 in experiment [11]; -1.74 (inactive) in experiment [12]. Also, the z-score in experiment [13] was -5.11 (inactive); in [15], 1.26 (inactive); in [16], 0.525 (inactive); in experiment [17], 1.21 (inactive); in [18] it was 1.1 (inactive); in experiment [19], -5.53. Further, the composite z-score in experiment [14] is 0.818 (inactive); in experiment [20] it was -0.112.

On to `COC(=O)[C@@]1(Cc2ccc(OC)cc2)[C@H]2c3cc(C(=O)N4CCCC4)n(Cc4c(-c5ccccc5)noc4C)c3C[C@H]2CN1C(=O)c1ccccc1`, for which the z-score was -0.893 in experiment [1]; -0.451 in [2]; -0.176 in [3]; -2.72 in [4]; -4.68 in experiment [5]; 0.128 in [6]. The z-score was -0.732 (inactive) in experiment [7]; -0.774 in experiment [8]; -1.52 in experiment [9]; 0.356 (inactive) in [10]; -0.338 in experiment [11]; 1.63 (inactive) in experiment [12]. In addition, the z-score was -0.39 (inactive) in [13]; -0.526 (inactive) in experiment [15]; 1.18 (inactive) in [16]; 0.343 (inactive) in experiment [17]; -0.57 (inactive) in [18]; -0.61 in experiment [19]. Besides, the composite z-score in experiment [14] was 0.486 (inactive); in experiment [20], -0.0048.
